In all, about 360,000 compounds went through this assay and about 1,600 (0.44%) were called active. The sample holds actives, similar compounds and a random draw of the others, so the mix is not that of the screen.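 The calls were made as follows: active = inhibition above the screen-wide average plus 3 SD (cut at about 13% in these data); inactive = the rest.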

For orientation: inhibition means the drop in the measured response relative to a control, in per cent.

The target in this experiment is Galanin receptor type 3 (Homo sapiens) (UniProt O60755). The experiment can be described thus: blockers of human galanin receptor 3 – cell-based, fluorescence readout, primary screen (AID 651719).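 Also: forskolin and galanin both at EC90 stimulate the cells; cAMP rise reported by CNG channel membrane potential dye signal; 0% = forskolin plus galanin with DMSO and 100% = forskolin alone.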 Conditions: HEK293 GalR3-CNG cAMP membrane potential fluorescence; at 3 µM; active compounds read high.
Galanin receptor type 3 (Homo sapiens), sequence (O60755 1-299 limits assumed): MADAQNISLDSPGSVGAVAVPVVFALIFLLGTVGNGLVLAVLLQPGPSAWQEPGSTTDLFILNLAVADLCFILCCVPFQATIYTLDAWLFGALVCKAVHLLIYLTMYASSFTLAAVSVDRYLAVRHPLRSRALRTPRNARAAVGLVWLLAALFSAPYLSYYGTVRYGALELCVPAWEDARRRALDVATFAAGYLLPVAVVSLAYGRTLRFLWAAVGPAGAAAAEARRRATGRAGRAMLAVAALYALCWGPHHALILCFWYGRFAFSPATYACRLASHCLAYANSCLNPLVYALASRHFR
Regarding `COc1ccc(-n2c(-c3ccccc3)nc3ccccc3c2=O)cc1`, the inhibition is 16.9% (active). As to `CCN(CC)C(=O)[C@@H]1C=C2c3cccc4[nH]c(Br)c(c34)C[C@H]2N(C)C1`, the inhibition is -11% (inactive). In the case of `C/C=C/CC1(CC)C(=O)NC(=S)NC1=O`, the inhibition is -12.8% (inactive). With `O=c1c2ccccc2nc(-c2ccccc2)n1-c1ccccn1` the figure was -5.42% (inactive); with `COC1C(O)C(C)OC(OC2CCC3(C=O)C(CCC4C3CCC3(C)C(C5=CC(=O)OC5)CCC43O)C2)C1O` (stereo not given), 43% (active); with `CS(=O)(=O)N1CCC2CCNC2C1` (stereo not given), 0.87% (inactive). As for `CCN(CC)C(=O)c1ccc(NC(=O)c2cc(-n3cnnc3)ccc2Cl)cc1`, the inhibition is -1.92% (inactive). With `Cc1ccc(-n2c(-c3ccc([N+](=O)[O-])cc3)nc3ccccc3c2=O)cc1` the figure was -3.3% (inactive); with `COC(=O)C1=C(c2cc3ccccc3s2)C[C@@H]2CC[C@H]1N2C(=O)NCc1cccc2ccccc12`, 17.8% (active). With `COC(=O)C1=C(c2cc3ccccc3s2)C[C@@H]2CC[C@H]1N2C(=O)NC(C)C` the figure was -4.53% (inactive); with `COc1ccc2c(c1)[C@@]13CCCCC1[C@@H](C2)NCC3` (stereo not given in full), -3.82% (inactive). With `Cc1cc(N2CCNC[C@@H]2C)ccc1N1CC[C@H](O)C1` the figure was -7.28% (inactive); with `CCOC(=O)[C@]12Cc3ccccc3[C@H]1N(C1CCCCC1)C(=O)c1cc(OC)ccc12`, -8.42% (inactive); with `O=S(=O)(c1ccccc1)N1CCC2CCNC2C1` (stereo not given), -5.66% (inactive).

Consider `CCC(C)NC1(c2ccccc2)CCCCC1` (stereo not given), for which the inhibition is -2.56% (inactive). With `O=c1[nH]c(=O)n(-c2ccccc2)c(O)c1C=NC12CN3CN(CN(C3)C1)C2` the figure was 5.15% (inactive); with `CCCCCCCCCCCCn1ccc(=N)cc1`, 75.6% (active); with `Brc1ccc2c(c1)CNCc1cnnn1-2`, -5.56% (inactive). With `COC(=O)C1=C(c2cc3ccccc3s2)C[C@@H]2CC[C@H]1N2C(=O)NCCO` the figure was -2.95% (inactive); with `COc1ccc(CN2CCN(c3ccccc3F)CC2)c(OC)c1`, -4.46% (inactive).

Turning to `C[C@]12CC[C@H](O)C[C@H]1CC[C@@H]1C2CC[C@]2(C)[C@@H](C3=CC(=O)OC3)[C@@H](O)C[C@]12O` (stereo not given in full), the inhibition is 30.2% (active). With `CC12CCC(O)CC1CCC1C2CCC2(C)C(C(=O)CC(O)C(F)(F)F)CCC12` (stereo not given) the figure was -1.5% (inactive). With `CCCC(C)n1[nH]c(=O)c2c1NC(=O)CSC2c1ccc(OC)c(OC)c1` (stereo not given) the figure was -3.1% (inactive); with `COc1cc(OC)cc(C(=O)NCCN2CCC3(CC2)C(=O)NCN3c2ccccc2)c1`, -6.02% (inactive). Consider `Clc1ccc([C@@H]2CC3CCC2N3)cn1` (stereo not given in full), for which the inhibition was -3.43% (inactive).

For the origin of these results see PubChem BioAssay AID651719 (The Scripps Research Institute Molecular Screening Center, 2012).
